From PMC4336329 (PLoS ONE, 2015) come the findings set out here.

Screen size: about 310,000 compounds; about 14,000 (4.5%) showed an effect of 50% or more. The effect is printed as a negative number. The list comes from a sample in which strong results are over-represented; it also holds similar structures and randomly drawn compounds.
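Note: peak tail current of the secondary pulse compared with the same well before compound.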

In the experiment the target is human ether-à-go-go-related gene (hERG) potassium channel (human, UniProt Q12809). Nature of the experiment: primary screen, population patch clamp on CHO cells stably expressing hERG; higher = less effect of the substance.
Sequence of human ether-à-go-go-related gene (hERG) potassium channel (Q12809 whole entry, looked up): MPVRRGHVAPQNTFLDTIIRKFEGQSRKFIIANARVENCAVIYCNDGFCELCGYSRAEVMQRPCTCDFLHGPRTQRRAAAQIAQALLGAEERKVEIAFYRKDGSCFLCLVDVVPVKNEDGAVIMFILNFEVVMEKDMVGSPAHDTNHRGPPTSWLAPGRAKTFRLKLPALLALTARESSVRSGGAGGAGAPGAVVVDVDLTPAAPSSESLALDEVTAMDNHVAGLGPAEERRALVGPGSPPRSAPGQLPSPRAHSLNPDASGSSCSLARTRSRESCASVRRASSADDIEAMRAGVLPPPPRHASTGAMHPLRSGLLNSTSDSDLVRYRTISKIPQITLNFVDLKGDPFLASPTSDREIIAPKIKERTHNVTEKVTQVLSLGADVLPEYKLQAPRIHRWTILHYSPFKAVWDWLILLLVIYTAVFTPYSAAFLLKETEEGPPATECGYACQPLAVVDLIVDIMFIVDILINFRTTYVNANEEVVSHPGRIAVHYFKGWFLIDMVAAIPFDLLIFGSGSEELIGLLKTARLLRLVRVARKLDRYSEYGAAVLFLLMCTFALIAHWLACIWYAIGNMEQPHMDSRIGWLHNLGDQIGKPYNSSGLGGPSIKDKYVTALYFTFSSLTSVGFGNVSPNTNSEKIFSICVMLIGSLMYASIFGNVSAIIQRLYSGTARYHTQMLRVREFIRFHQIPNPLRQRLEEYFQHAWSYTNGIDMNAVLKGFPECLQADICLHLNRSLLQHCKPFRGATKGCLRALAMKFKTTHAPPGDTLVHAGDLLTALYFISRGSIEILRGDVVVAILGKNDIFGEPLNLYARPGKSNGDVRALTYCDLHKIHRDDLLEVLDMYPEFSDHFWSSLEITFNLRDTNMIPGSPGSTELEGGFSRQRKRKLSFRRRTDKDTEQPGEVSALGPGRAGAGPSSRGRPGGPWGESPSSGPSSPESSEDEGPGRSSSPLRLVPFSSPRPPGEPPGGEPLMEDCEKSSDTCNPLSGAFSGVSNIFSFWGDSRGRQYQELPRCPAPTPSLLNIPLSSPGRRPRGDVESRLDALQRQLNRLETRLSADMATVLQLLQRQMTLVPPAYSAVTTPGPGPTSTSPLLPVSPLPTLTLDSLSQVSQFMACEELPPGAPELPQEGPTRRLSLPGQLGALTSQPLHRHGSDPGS
Regarding `O=C(Nc1ccc(Br)c(C(F)(F)F)c1)c1ccc(C(F)(F)F)cc1`, the “hERG current change (%, negative = inhibition) at 10uM” value is 11.8%.

Consider `COCCCn1c(=N)c(C(=O)NCC2CCCO2)cc2c(=O)n3ccccc3nc21` (stereo not shown), for which the “hERG current change (%, negative = inhibition) at 10uM” value is recorded as -64.3%.

In the case of `CCOC(=O)Cn1ncc2c(=O)oc3ccccc3c21`, the “hERG current change (%, negative = inhibition) at 10uM” value is listed as -0.743%.

For the molecule `C=CCN1CCN(C(c2ccccc2OC)c2nnnn2C(C)(C)C)CC1.Cl` (stereo not shown), the “hERG current change (%, negative = inhibition) at 10uM” value is on record as -0.19%.

For the molecule `OCCC1CN(Cc2cccn2-c2cccnc2)CCN1C1CCCCC1` (stereo not shown), the “hERG current change (%, negative = inhibition) at 10uM” value is on record as -28.1%.

Turning to `COc1ccc(CN2CCN(Cc3cccn3-c3ncccn3)CC2CCO)c(C)c1C` (stereo not shown), the “hERG current change (%, negative = inhibition) at 10uM” value is recorded as -81.6%.

Take `[Cl-].c1ccc(C[n+]2c(-c3ccccc3)csc2Nc2ccccc2)cc1`: the “hERG current change (%, negative = inhibition) at 10uM” value is given as 19.6%.

Regarding `CN1CCN(c2ccc([N+](=O)[O-])c(NCC3CCCO3)c2)CC1.Cl` (stereo not shown), the “hERG current change (%, negative = inhibition) at 10uM” value is on record as -41.4%.

In the case of `CCCCN(C)C(=O)CSc1nc(NCc2ccc(OC)cc2)c2ccccc2n1`, the “hERG current change (%, negative = inhibition) at 10uM” value is given as -71%.

With `CCOC(=O)N1CCN(C(=O)c2ccc3c(c2)NC(=O)C(N2CCOCC2)S3)CC1` (stereo not shown), the “hERG current change (%, negative = inhibition) at 10uM” value is recorded as -4.6%.

In the case of `CCOC(=O)Cc1[nH]nc2c1C(c1cccc(OC)c1OC)C(C#N)=C(N)O2` (stereo not shown), the “hERG current change (%, negative = inhibition) at 10uM” value was -0.21%.

As for `Cc1cc(C)c2cc(CN(CCN3CCCC3)C(=O)Nc3ccc(F)cc3)c(=O)[nH]c2c1`, the “hERG current change (%, negative = inhibition) at 10uM” value is recorded as -74.4%.

`COc1ccc2c(c1)C1NC(=S)N[C@@](C)(O2)C1C(=O)Nc1ccccc1` (stereo partly shown): the “hERG current change (%, negative = inhibition) at 10uM” value is listed as -3.49%.

For the molecule `Cc1ccc(N(C(=O)c2ccc(S(=O)(=O)N3CCOCC3)cc2)C2C=CS(=O)(=O)C2)cc1` (stereo not shown), the “hERG current change (%, negative = inhibition) at 10uM” value was found to be 3.58%.

Consider `CC(=O)N1CCC2(CC1)C(C#N)=C(N)OC1=C2C(=O)CC(C)(C)C1`, for which the “hERG current change (%, negative = inhibition) at 10uM” value is reported as 8.09%.

Consider `O=C(C1CC(=O)N(c2ccccc2)C1)N1CCN(c2ccccc2)CC1` (stereo not shown), for which the “hERG current change (%, negative = inhibition) at 10uM” value turned out to be -29%.

Take `CCCCCC(=O)Nc1cccc(C2=NOC3(C2)C[C@H](C(N)=O)N(C(=O)CC)C3)c1` (stereo partly shown): the “hERG current change (%, negative = inhibition) at 10uM” value is given as 6.18%.

In the case of `CCOc1ccc(S(=O)(=O)n2ccc(C)n2)cc1`, the “hERG current change (%, negative = inhibition) at 10uM” value is 10.9%.

Take `CCOC(=O)c1c(CN2CCN(C)CC2)oc2ccc(O)cc12`: the “hERG current change (%, negative = inhibition) at 10uM” value is -38%.

On to `CN1CCN(C(=O)CCN2C(=O)c3ccccc3C2=O)CC1`, for which the “hERG current change (%, negative = inhibition) at 10uM” value turned out to be 14.7%.

On to `CN1CCN(c2nc(-c3ccco3)cc(C(F)(F)F)n2)CC1`, for which the “hERG current change (%, negative = inhibition) at 10uM” value was -62.8%.

As to `C[C@H](NC(=O)N1CCC(Cc2ccccc2)CC1)C(=O)O`, the “hERG current change (%, negative = inhibition) at 10uM” value worked out at 15.5%.

Turning to `O=C(CN1CCCCCC1)Nc1ccc(S(=O)(=O)N2CCCCC2)cc1`, the “hERG current change (%, negative = inhibition) at 10uM” value turned out to be -38.7%.

As for `O=C1N(Cc2cccc(Cl)c2)C[C@@H]2C[C@@H](c3ccco3)N3CCC[C@@]123`, the “hERG current change (%, negative = inhibition) at 10uM” value is -25.9%.

For the molecule `Cc1ccccc1CCNCc1cc2cccc(C)c2[nH]c1=O`, the “hERG current change (%, negative = inhibition) at 10uM” value is given as -52.2%.

On to `CCOC(=O)c1c(C)[nH]c(C)c1S(=O)(=O)N(C)CC(=O)NCc1cccc(C)c1`, for which the “hERG current change (%, negative = inhibition) at 10uM” value is -13.3%.

For `CCN(CC)S(=O)(=O)c1ccc(N2CCCC2)c(NC(=O)C2=COCCO2)c1`, the “hERG current change (%, negative = inhibition) at 10uM” value is -40%.

With `O=C(COC(=O)c1ccc2ncsc2c1)NCc1ccc(Cl)cc1`, the “hERG current change (%, negative = inhibition) at 10uM” value is -4.62%.

Consider `CCOC(=O)c1[nH]ncc1CN1CCCC(C(=O)c2ccc(OC)cc2C)C1` (stereo not shown), for which the “hERG current change (%, negative = inhibition) at 10uM” value amounted to -49.4%.

Take `CCCCN(C)C(=O)c1nc2ccccn2c1CNCCCn1ncc2ccccc21`: the “hERG current change (%, negative = inhibition) at 10uM” value is recorded as -55%.

On to `C/C(=C1/SC(=S)N(CCC(=O)O)C1=O)c1ccc(O)cc1`, for which the “hERG current change (%, negative = inhibition) at 10uM” value is listed as 9.74%.

For the molecule `CC(NC(=O)C(=O)NCCCn1ccnc1)c1ccccc1` (stereo not shown), the “hERG current change (%, negative = inhibition) at 10uM” value is listed as 15.6%.

In the case of `COC(=O)c1ccc(CNC(=O)/C=C/c2cc([N+](=O)[O-])ccc2OC(F)F)cc1`, the “hERG current change (%, negative = inhibition) at 10uM” value is reported as 6.89%.

With `Cc1ccc2[nH]c3nc(SCCN4CCOCC4)nnc3c2c1`, the “hERG current change (%, negative = inhibition) at 10uM” value is given as 8.91%.

As to `CCc1ccccc1NC(=O)COC(=O)c1c(C)nsc1NC`, the “hERG current change (%, negative = inhibition) at 10uM” value is given as -2.87%.

In the case of `COc1ccccc1CNC(=O)c1oc2ccc(S(=O)(=O)N3CCCC3)cc2c1C`, the “hERG current change (%, negative = inhibition) at 10uM” value is -4.46%.

`Cc1onc(-c2c(F)cccc2Cl)c1C(=O)ONC(=O)c1ccccc1`: the “hERG current change (%, negative = inhibition) at 10uM” value was found to be 8.85%.

In the case of `COc1ccc(CNC(=O)COC(=O)c2ccc(OCc3c(C)noc3C)cc2)cc1OC`, the “hERG current change (%, negative = inhibition) at 10uM” value is listed as 13.8%.

With `COc1cccc(CN2CCCC(C(=O)N3CCCCC3)C2)c1.O=C(O)C(=O)O` (stereo not shown), the “hERG current change (%, negative = inhibition) at 10uM” value came out at 5.13%.

In the case of `CCc1c(C)nc(SCC(=O)N2CCCCC2)[nH]c1=O`, the “hERG current change (%, negative = inhibition) at 10uM” value worked out at 3.18%.

Regarding `O=C1CCCCC1Sc1nnc(Nc2ccccc2)s1` (stereo not shown), the “hERG current change (%, negative = inhibition) at 10uM” value is -7.47%.

As to `CSc1ccc(S(=O)(=O)NCC(=O)OCC(=O)NCc2ccco2)cc1[N+](=O)[O-]`, the “hERG current change (%, negative = inhibition) at 10uM” value was -61.7%.

`CNCCC(Oc1ccccc1OC)c1ccccc1.Cl` (stereo not shown): the “hERG current change (%, negative = inhibition) at 10uM” value is listed as -53.5%.
